Measurements taken from PubChem BioAssay (NCI).
The panel holds about 79,000 compounds, 15% with a hit somewhere; the sample as a whole holds those more often. Calls of active or inactive are those of the source. Cut-off read from the data, not from the text of the source: active = growth inhibition above about 70%; inactive = the rest.

Experiments:
[1] = NCI Yeast Anticancer Drug Screen. Data for the rad50 strain (AID 155);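 note: 0% = growth of vehicle-only cultures of the same strain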; settings: S. cerevisiae rad50 strain growth inhibition; at 50.0 µM; hits give high values
In short: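 Relative growth inhibition (compound vs vehicle) was measured in yeast with a defined repair-gene alteration.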

[2] = NCI Yeast Anticancer Drug Screen. Data for the mec2-1 strain (AID 157); settings: S. cerevisiae mec2-1 strain, at 50.0 µM, hits give high values
In short: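 Readout is yeast growth inhibition, normalised to vehicle-treated controls, in the mec2-1 strain exposed to compound.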

[3] = NCI Yeast Anticancer Drug Screen. Data for the sgs1 mgt1 strain (AID 161);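 note: 0% = growth of cultures given vehicle only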; settings: S. cerevisiae sgs1 mgt1 strain, at 50.0 µM, hits give high values
In short: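 Yeast cells carrying a defined DNA-repair defect were exposed to test compounds. Growth inhibition was measured relative to vehicle-treated controls.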

[4] = NCI Yeast Anticancer Drug Screen. Data for the cln2 rad14 strain (AID 165);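 note: 0% = growth equal to vehicle treated cultures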; settings: S. cerevisiae cln2 rad14 strain, at 50.0 µM, hits give high values
In short: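 Relative to vehicle controls, growth inhibition of compound-treated cln2 rad14 yeast was recorded.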

[5] = NCI Yeast Anticancer Drug Screen. Data for the bub3 strain (AID 167); settings: S. cerevisiae bub3 mutant strain, at 50.0 µM, hits give high values
In short: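 Screening used yeast with an engineered genetic alteration affecting cell cycle control. Compound-exposed cultures were compared with vehicle cultures, and reduced growth was taken as inhibition.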

[6] = NCI Yeast Anticancer Drug Screen. Data for the mlh1 rad18 strain (AID 175); settings: S. cerevisiae mlh1 rad18 strain growth inhibition; at 50.0 µM; hits give high values
In short: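 Test agents were incubated with a yeast strain of defined genotype (DNA damage repair defect). Inhibition of growth was derived by comparison with vehicle-exposed cultures.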

Measured: growth inhibition

CC1CC(OC(=O)c2ccccc2)CCC1=O (stereo unspecified)
inactive: [1] -5.6% | [2] -2.85% | [3] -7.65% | [4] 14.5% | [5] 15.6% | [6] -7.8%

O=C(O)/C=C/C1CCCCC1
inactive: [1] 26.4% | [2] 14.3% | [3] 3.95% | [4] 4.35% | [5] -6.4% | [6] 21.2%

COc1ccc2cc(C(=O)c3ccccc3)c(=O)oc2c1
inactive: [1] -0.1% | [2] -20.9% | [3] 18.8% | [4] 11.1% | [5] 12.2% | [6] -13.6%

Cc1ccc(SCc2cn(C3OC(CO)C(O)C3O)c(=O)[nH]c2=O)cc1 (stereo unspecified)
inactive: [1] 25.3% | [2] 20.4% | [3] 12.9% | [4] 22.6% | [5] -1.4% | [6] 12.2%

CC(=O)OCC(OC(C)=O)C(OC(C)=O)C(OC(C)=O)C(S)S (stereo unspecified)
inactive: [1] 5.2% | [2] 50.1% | [3] 30.1% | [4] -4.2% | [5] 29.9% | [6] 28.9%

CC(C)CSc1nc2ccc(N=Cc3ccccc3O)cc2s1
inactive: [1] -29.4% | [2] -5.5% | [3] -11.3% | [4] -13% | [5] 8.75% | [6] -17.3%

CC1(C)CC2=C(SC3C=CC=CC3N2)C(=O)C1C(=O)C(N)=O (stereo unspecified)
inactive: [1] -34.7% | [2] -15% | [3] -5.05% | [4] -3.65% | [5] -23.1% | [6] -33.8%

CSc1ccc(C)c(/C=N/Nc2ccc([N+](=O)[O-])cc2[N+](=O)[O-])c1
inactive: [1] 7.05% | [2] 26.9% | [3] 18.4% | [4] -13.6% | [5] 0.5% | [6] 3.25%

Nc1cccc(CC(=O)c2ccccc2)n1
inactive: [1] -4.3% | [2] -11% | [3] -7.9% | [4] -8.55% | [5] -3.05% | [6] -13.1%

C=C1c2c(cc3c(c2O)c(=O)c2ccccc2n3C)OC1(C)C
inactive: [1] -31.2% | [2] -36.6% | [3] -23.1% | [4] -24.3% | [5] -25.8% | [6] -25.4%

Nc1cccc(CC(N)C(=O)O)c1 (stereo unspecified)
inactive: [1] -1.95% | [2] -5.55% | [3] -8.7% | [4] -44.1% | [5] -4.5% | [6] 1.7%

CCOC(=O)C(NC(C)=O)C(O)c1ccccc1 (stereo unspecified)
inactive: [1] -8.85% | [2] -16.2% | [3] -2% | [4] -24.6% | [5] -37.4% | [6] -9.95%

O=C(O)C1CCC1C(=O)O (stereo unspecified)
inactive: [1] -18.1% | [2] -24.1% | [3] -23.5% | [4] -23.9% | [5] 10.2% | [6] -2.5%

COc1ccccc1-c1cc(=O)c2c(C)cc(C)nc2[nH]1
inactive: [1] -15.8% | [2] -16.1% | [3] -0.6% | [4] -20.3% | [5] 6.25% | [6] 1.65%

O=C1CSC(=S)N1c1ccccc1
inactive: [1] 2.2% | [2] -3.8% | [3] -3.6% | [4] -4.75% | [5] 0.8% | [6] 2.9%

CC1=C(C(=O)O)CCc2ccccc21
inactive: [1] 40.7% | [2] -11.5% | [3] 19.9% | [4] 13.7% | [5] 15% | [6] 36.8%

CC1CCC(C(C)C)C(OC2(c3ccccc3)OC(=O)c3ccccc32)C1 (stereo unspecified)
inactive: [1] 23.7% | [2] -5.7% | [3] 15.4% | [4] 8.55% | [5] 8.65% | [6] 16.4%

Cc1cc2ncn(C3CCCO3)c2cc1C (stereo unspecified)
inactive: [1] 6.35% | [2] -6.1% | [3] -14.3% | [4] 3.45% | [5] 3.7% | [6] -23.1%

CC1(C)CC[C@]2(C(=O)O)CC[C@]3(C)C(=CC[C@@H]4[C@@]5(C)CC[C@H](OC6OC(C(=O)O)C(O)C(O)C6O)C(C)(C)[C@@H]5CC[C@]43C)[C@@H]2C1 (stereo partly specified)
active: [1] 90.8% | [2] 91% | [3] 91.7% | [4] 92.5% | [5] 91.3% | [6] 88.7%

O=c1[nH]c2ccccc2c2ccc(Br)cc12
inactive: [1] 17.4% | [2] -6.1% | [3] -2.65% | [4] 7.3% | [5] -3% | [6] 18.5%

NC(=O)NC(=O)OCCOC(=O)NC(N)=O
inactive: [1] -28.4% | [2] -11.7% | [3] -13.3% | [4] -16.7% | [5] -8.85% | [6] -13.2%

CNC1C(O)C(OC2C(N)CC(N)C(OC3OC(CN)C(O)C(O)C3O)C2O)OCC1(C)O (stereo unspecified)
inactive: [1] 27.1% | [2] -17.1% | [3] -12.7% | [4] 4.85% | [5] 9.9% | [6] 20.6%

CC1(C)CC(C)(Br)C(Br)C(=O)C1C(O)(C(F)(F)F)C(F)(F)F (stereo unspecified)
active: [1] 99.5% | [2] 99.8% | [3] 99.8% | [4] 99.2% | [5] 99.6% | [6] 99.8%

O=C1CCCCCCCCCCC1Br (stereo unspecified)
inactive: [1] 43.2% | [2] 3.15% | [3] 34.4% | [4] 31.9% | [5] 23.3% | [6] 21.4%

Cc1c2c(=O)oc3ccc(Cl)cc3c2nn1-c1ccccc1
inactive: [1] -13.9% | [2] -9.4% | [3] -11.8% | [4] -7.8% | [5] -25.7% | [6] -9.65%

COc1cccc(/C=C2\C(=O)N(C(=O)c3ccc(NC(C)=O)cc3)N=C2C)c1
inactive: [1] -43.9% | [2] -25.8% | [3] -57% | [4] -17.2% | [5] -38% | [6] -40.1%

CCCCNc1ccc2c(c1)Cc1ccccc1-2
inactive: [1] 18.9% | [2] -4.1% | [3] 15.8% | [4] 3.25% | [5] -18.8% | [6] -8.35%

O=C(Nc1ccccn1)c1ccccc1
inactive: [1] 35% | [2] 19.6% | [3] 15.6% | [4] 11.6% | [5] 26.4% | [6] 31.8%

CC(C)CCNCCCCCCl
inactive: [1] 62.5% | [2] 37.3% | [3] 36.7% | [4] 36.6% | [5] 26.8% | [6] 67.1%

N#CCCn1c(CCC(=O)Nc2ccc(Cl)cc2Cl)n[nH]c1=S
inactive: [1] -8.4% | [2] 0.65% | [3] -6.05% | [4] 13.6% | [5] 1.7% | [6] 2.45%

C=CCOC(=O)C(F)(F)F
inactive: [1] 0.15% | [2] -4.25% | [3] -0.7% | [4] 4.35% | [5] 6.85% | [6] -1.4%

C=CCc1cc(N)ccc1O
inactive: [1] 15.9% | [2] 8.9% | [3] 11.8% | [4] 11.8% | [5] 11.7% | [6] 7.9%

CCc1n[nH]c(=O)n1/N=C/c1ccccc1O
inactive: [1] -9.2% | [2] 3.8% | [3] -5.75% | [4] 3.4% | [5] -0.35% | [6] 24.6%

CSc1ncc2c(C#N)c3sc4ccccc4n3c(=O)c2n1
inactive: [1] 14.8% | [2] -8.05% | [3] 32.4% | [4] 12.4% | [5] 26.5% | [6] -21.1%

CCC(C)(S)CN (stereo unspecified)
inactive: [1] -1.55% | [2] -2.55% | [3] -7.35% | [4] -37.5% | [5] -11.4% | [6] -1.55%

CC(=O)OCC(OC(C)=O)C(OC(C)=O)C(C=NN(C(C)=O)S(=O)(=O)c1ccc(/C=C2\NC(=O)NC2=O)cc1)OC(C)=O (stereo unspecified)
inactive: [1] -4.6% | [2] -30.9% | [3] -17.9% | [4] 14% | [5] -17.8% | [6] -7.15%

Fc1ccccc1-c1nc2ccccc2s1
inactive: [1] 45% | [2] 3.75% | [3] 19.3% | [4] -3.45% | [5] 6.05% | [6] 28.3%

CCN(CCO)CC(O)Cn1cnc2c(N)ncnc21 (stereo unspecified)
inactive: [1] 2.35% | [2] -13.6% | [3] -18.1% | [4] 26.6% | [5] -17.3% | [6] 23.4%

C/C=C(/C)c1cccc(OCc2ccccc2)c1OCc1ccccc1
inactive: [1] -19.1% | [2] 9.35% | [3] -5.65% | [4] -21.6% | [5] -17.3% | [6] -7.05%

CCCN/C=C1\CC(=O)N(C)C1=O
inactive: [1] 5.15% | [2] 8.45% | [3] 2.5% | [4] -33.7% | [5] 6.4% | [6] 11.2%

Cc1nc2ccccc2s1
inactive: [1] 25.1% | [2] 48.2% | [3] 7.9% | [4] 29% | [5] -1.35% | [6] 4.05%
